A short description of experiment [1]: qHTS assay for small molecules that induce genotoxicity in human embryonic kidney cells expressing luciferase-tagged ATAD5 (AID 651632). Further: nearly all actives have a fitted effect of over 15% in size. Further: potency means the concentration at half of the fitted maximal effect. A digest of the protocol: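 ATAD5-luc HEK293T, 2,000 cells/well; cpd or DMSO pin-transferred; 16 hr, 37C/5% CO2; Amplite 30 min RT; luminescence.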
A general note: Quantitative high-throughput screening tests each substance at several concentrations.

Experiment [2] in a line: qHTS assay for small molecule agonists of the p53 signaling pathway - cell viability (AID 651633; calls by dose curve; further: nearly all actives have a fitted effect of over 30% in size; further: potency means the concentration at half of the fitted maximal effect). In a few lines: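 Viability counter-read: CellTiter-Glo luminescence (30 min, room temperature) in the same p53RE-bla plates. These plates had been exposed to compounds for 16 h at 37 C.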
A short description of experiment [3]: qHTS assay for small molecules that induce genotoxicity in human embryonic kidney cells expressing luciferase-tagged ATAD5 - cell viability (AID 651634; calls by dose curve; further: nearly all actives have a fitted effect of over 25% in size; further: potency means the concentration at half of the fitted maximal effect). In a few lines:
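Fluorescence from CellTiter-Fluor, reporting protease activity within live cells, served as the viability read-out. HEK293T cells carrying luciferase-tagged ATAD5 had been treated with compound for 15.5 hr at 37C.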

The nature of experiment [4]: qHTS assay for small molecule disruptors of the mitochondrial membrane potential - cell viability (AID 720634; calls by dose curve;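 further: human HepG2 liver cancer cells; nearly all actives have a fitted effect of over 20% in size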). A digest of the protocol:
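Cells: HepG2, 2,000/well, attached overnight. Compound 1 hr, 37 C/5% CO2. +m-MPI dye, +CellTiter-Glo 30 min RT. Readout: luminescence (ATP).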

Experiment [5] in a line: qHTS assay to test for compound auto fluorescence at 590 nm (red) in HepG2 cells (AID 720674). In a few lines: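 We screened compounds on adherent HepG2 cells, incubating them for an hour at 37 C in 5% CO2 before reading emission at 590 nm under 540 nm excitation; values reflect equivalence to Rose Bengal sodium fluorescence.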
Experiment [6] is described as follows: qHTS assay to test for compound auto fluorescence at 535 nm (green) in HepG2 cells (AID 720675).
Experiment [7] can be described thus: qHTS assay to test for compound auto fluorescence at 460 nm (blue) in HEK293 cells (AID 720678). In a few lines: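 HEK293 cells (2,000 per well, medium with 10% dialyzed FBS) attached for 4-5 hr at 37C, then received compound and stood overnight at 37C, 5% CO2. Blue fluorescence was read at Ex/Em 405/460 nm and expressed relative to triamterene.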
Experiment [8] is described as follows: qHTS assay to test for compound auto fluorescence at 590 nm (red) in HEK293 cells (AID 720679). A digest of the protocol: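 HEK293 cells (2,000/well, medium with 10% dialyzed FBS) attached for 4-5 hr at 37C, received 23 nL compound and were incubated overnight at 37C, 5% CO2. Red fluorescence was then read at 540/590nm Ex/Em, referenced to Rose Bengal sodium.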

Experiment [9] in a line: qHTS assay to test for compound auto fluorescence at 535 nm (green) in HEK293 cells (AID 720680).
Experiment [10] in a line: qHTS assay to test for compound auto fluorescence at 460 nm (blue) in HEK293 cell free culture (AID 720681). A digest of the protocol:
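Blue fluorescence (Ex 405/Em 460 nm, triamterene-equivalent) was read immediately after pin transfer of compound or DMSO into medium (DMEM, 10% FBS) without cells.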

Experiment [11] in a line: qHTS assay to test for compound auto fluorescence at 535 nm (green) in HEK293 cell free culture (AID 720682). A digest of the protocol: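 Each library compound, or DMSO control, is added by pintool to medium alone, comprising DMEM and 10% FBS. Emission at 535 nm following 485 nm excitation is quantified against fluorescein.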
A short description of experiment [12]: qHTS assay to test for compound auto fluorescence at 590 nm (red) in HEK293 cell free culture (AID 720683). A digest of the protocol: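 Red-channel autofluorescence of compounds in culture medium (DMEM, 10% FBS), no cells, measured at 540/590 nm. Rose Bengal sodium is the reference fluorophore for equivalence.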
Experiment [13] is described as follows: qHTS assay to test for compound auto fluorescence at 590 nm (red) in HepG2 cell free culture (AID 720684). A digest of the protocol:
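Steps: dispense MEM/10% FBS medium, no cells; pin compound or DMSO vehicle; read red channel, Ex/Em 540/590 nm. Output given as Rose Bengal sodium equivalents.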

The nature of experiment [14]: qHTS assay to test for compound auto fluorescence at 460 nm (blue) in HepG2 cell free culture (AID 720685). In a few lines: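 Compound (23 nL) or DMSO pinned into cell-free MEM with 10% FBS; blue fluorescence read at 405/460 nm excitation/emission, expressed as auto-fluorescence equivalency to triamterene.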
Experiment [15] can be described thus: qHTS assay to test for compound auto fluorescence at 535 nm (green) in HepG2 cell free culture (AID 720686).
A short description of experiment [16]: qHTS assay to test for compound auto fluorescence at 460 nm (blue) in HepG2 cells (AID 720687). In a few lines:
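Blue-channel autofluorescence (Ex/Em 405/460 nm, triamterene-equivalent) was measured after 1 hr compound exposure at 37 C, 5% CO2. Cells were HepG2, plated overnight at 37 C in MEM plus 10% FBS.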

Experiment [17] deals with Glucocorticoid receptor (Homo sapiens) (UniProt P04150). Briefly: qHTS assay to identify small molecule antagonists of the glucocorticoid receptor (GR) signaling pathway (AID 720692; active means well fitted inhibition curve with a large enough effect in the signal ratio in the repeat runs, not every such curve was filed as active; the % refers to the signal ratio; further: potency means the concentration at half of the fitted maximal effect). A digest of the protocol:
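HeLa GR-bla cells; cmpd + dex 5 nM final, 18 h 37 C; LiveBLAzer B/G FRET substrate 2 h RT; fluorescence intensity read. Antagonist mode, qHTS.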

The nature of experiment [18]: qHTS assay for small molecule disruptors of the mitochondrial membrane potential (AID 720635). Further: potency means the concentration at half of the fitted maximal effect. In a few lines:
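Mitochondrial membrane potential tracked with Mito-MPS dye, red aggregates (ex 540/em 590 nm) against green monomers (ex 490/em 535 nm). Compound treatment 1 hr at 37C, dye 30 min in HepG2.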

Experiment [19] has as its target Glucocorticoid receptor (Homo sapiens) (UniProt P04150). Put plainly: qHTS assay to identify small molecule agonists of the glucocorticoid receptor (GR) signaling pathway (AID 720691; active means well fitted activation curve with a large enough effect in the signal ratio in the repeat runs, not every such curve was filed as active; the % refers to the signal ratio). As to conditions: GR-bla HeLa, beta-lactamase reporter ratio, 18 h; activation: at 62.4 µM (top of the series). In a few lines: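 Fluorescence intensity from LiveBLAzer B/G FRET substrate (2 h, room temperature) reports beta-lactamase expression driven by the glucocorticoid response element in GR-bla HeLa cells after 18 h compound exposure at 37 C.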

The record followed here is PubChem BioAssay (Tox21).

Results filed as inconclusive are left out. Active and inactive are the calls of the source. Unless noted, the call rests on the fitted dose curve; in most records, active means well fitted curve in the direction sought with a large enough effect in the repeat runs; inconclusive means weak or mixed curves; inactive means no such curve, though single readings can be large; an effect the other way counts as inactive or inconclusive.

Glucocorticoid receptor (Homo sapiens), sequence (P04150 whole entry, looked up): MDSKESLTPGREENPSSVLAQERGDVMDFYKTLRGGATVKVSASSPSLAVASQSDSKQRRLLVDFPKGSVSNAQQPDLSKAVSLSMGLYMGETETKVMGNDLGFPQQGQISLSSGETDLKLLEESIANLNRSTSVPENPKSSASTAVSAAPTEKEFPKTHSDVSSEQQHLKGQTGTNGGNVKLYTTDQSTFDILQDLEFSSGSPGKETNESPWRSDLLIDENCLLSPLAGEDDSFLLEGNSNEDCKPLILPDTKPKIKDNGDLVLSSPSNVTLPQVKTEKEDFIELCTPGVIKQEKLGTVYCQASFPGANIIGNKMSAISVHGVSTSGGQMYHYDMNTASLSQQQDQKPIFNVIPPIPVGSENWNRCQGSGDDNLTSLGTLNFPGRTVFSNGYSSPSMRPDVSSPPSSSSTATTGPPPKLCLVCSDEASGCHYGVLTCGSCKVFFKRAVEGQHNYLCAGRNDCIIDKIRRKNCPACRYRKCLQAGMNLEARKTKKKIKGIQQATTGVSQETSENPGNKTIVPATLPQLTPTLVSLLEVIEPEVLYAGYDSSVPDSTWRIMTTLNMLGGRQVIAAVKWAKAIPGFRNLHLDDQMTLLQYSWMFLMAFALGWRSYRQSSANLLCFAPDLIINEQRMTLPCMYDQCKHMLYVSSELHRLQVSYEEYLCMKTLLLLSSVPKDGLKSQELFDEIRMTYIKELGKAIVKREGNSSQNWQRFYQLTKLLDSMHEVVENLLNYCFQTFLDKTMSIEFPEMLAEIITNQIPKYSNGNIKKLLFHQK

Take `N#Cc1nc(Cl)c(Cl)c(Cl)c1Cl`: the Potency in [1] is 4.86 µM (active); in experiment [2] it was 10.9 µM (active); in experiment [3] it was 4.86 µM (active); in experiment [17], 1.23 µM (active). For the same molecule, the Potency entry in experiment [4], in experiment [6], in experiment [7], in experiment [10], in experiment [14] and in [15] was “inactive” in each case. Further, the Potency result in experiment [16] is “inactive”. For the same molecule, the result in experiment [5], in experiment [8], in [9], in experiment [11], in experiment [12] and in [13] was inactive.

For `CCCCC/C=C\C=C\C(=O)OCC`, the Potency result in [1], in experiment [3], in experiment [4], in [6], in experiment [7] and in [10] was “inactive” in each case. Also, the Potency result in [14], in experiment [15], in [16] and in experiment [19] was “inactive” throughout. The Potency is 56.8 µM (active) in experiment [2], 71.5 µM (active) in [18] and 45.5 µM (active) in experiment [17]. The molecule was classed as inactive in [5], in [8], in experiment [9], in experiment [11], in experiment [12] and in experiment [13].

Regarding `O=C1CCCCCCCCCCCCCC1`, the Potency result in experiment [1], in experiment [2], in [3], in experiment [4], in [6] and in [7] was “inactive” throughout. The Potency entry in experiment [10], in experiment [14], in [15], in experiment [16], in experiment [19] and in experiment [17] was “inactive” throughout. The Potency in experiment [18] is 48.6 µM (active). Further, the molecule was classed as inactive in experiment [5], in [8], in [9], in experiment [12] and in [13].

Take `COc1c(Br)cc(Br)c(C)c1Br`: the Potency result in experiment [1], in [2], in experiment [3], in [4], in [6] and in [7] was “inactive” in each case. Besides, the Potency result in experiment [10], in [14], in experiment [15], in experiment [16] and in [19] was “inactive” throughout. In addition, the outcome in experiment [5], in experiment [8], in experiment [9], in [11], in experiment [12] and in experiment [13] was inactive.

`CC(=O)N[C@@H](C=O)[C@H](O)[C@H](O)[C@@H](O)CO`: the Potency entry in experiment [1], in experiment [2], in experiment [3], in experiment [4], in [6] and in experiment [7] was “inactive” throughout. For the same molecule, the Potency result in [10], in experiment [14], in [15] and in experiment [16] was “inactive” each time. For the same molecule, the molecule was called inactive in experiment [5], in [8], in [9], in experiment [11], in experiment [12] and in [13].

`COc1cccc2c1[C@@H]1CN(CCCCn3c(=O)[nH]c4c(sc5ncc(-c6ccccc6)nc54)c3=O)C[C@@H]1CO2`: the Potency entry in experiment [1], in experiment [4], in experiment [6], in experiment [7], in experiment [10] and in experiment [14] was “inactive” in each case. The Potency result in experiment [15] and in [16] was “inactive” each time. Besides, the Potency in [2] is 29.8 µM (active); in [3], 26.6 µM (active); in experiment [18], 13.3 µM (active). The molecule was classed as inactive in experiment [5], in [8], in [9] and in experiment [12].

Take `SC1CCCCC1`: the Potency result in experiment [1], in [2], in [3], in experiment [4], in experiment [6] and in [7] was “inactive” in each case. The Potency entry in experiment [10], in [14], in experiment [15], in experiment [16] and in [19] was “inactive” each time. Also, the Potency in experiment [18] is 50.5 µM (active). The result in experiment [5], in experiment [8], in [9], in experiment [11], in [12] and in experiment [13] was inactive.
